A selection: hits, their analogues and other compounds. The true share with any hit is near 10%.
GLS inh – blocks human kidney-isoform glutaminase activity. GLS enzymatic activity, qHTS titration. Potency, µM (top dose mostly 45.5 µM), for the others: at the highest dose activity change, negative = inhibition, hits mostly inhibitors. actives 0.21% (n = 410,000). AID 624170; note: % is set by controls: 0 for no effect and ±100 for the full control effect
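Compounds were pin-transferred onto hKGA, after which L-glutamine (1 mM solution) and a detection mix of glutamate oxidase, HRP and Amplex Red were added. Initial and 30 min RT fluorescence reads were collected.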
G9a inh – G9a (human) methyltransferase inhibition | Q96KQ7 | G9a H3K9 monomethylation, AlphaScreen, 2 h | Potency, µM (top dose mostly 102 µM), for the others: at the top dose activity, negative = inhibition, usual class: inhibitors | actives 8.8% (n = 350,000) | AID 504332; note: % is set by controls: 0 for no effect and ±100 for the full control effect; nearly all actives have a fitted effect of over 75% in size
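Quantitative HTS format: methyltransferase activity on a biotin-tagged H3K9 peptide is measured by AlphaScreen, using a rabbit anti-monomethyl-H3K9 antibody with streptavidin donor and anti-IgG acceptor beads. Final levels are 20 nM enzyme, 500 nM peptide, 20 uM SAM; 2 h RT.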
JMJD2A Tudor – JMJD2A Tudor domain (human) inhibition; O75164; AlphaScreen JMJD2A-Tudor / H3K4me3 peptide binding; Potency, µM (top dose mostly 114 µM), without a hit: top-dose activity change, negative = inhibition, actives largely listed as inhibitors; actives 4.4% (n = 390,000); note: % is set by controls: 0 for no effect and ±100 for the full control effect; nearly all actives have a fitted effect of over 50% in size
BAZ2B block – inhibitors of human BAZ2B bromodomain; AlphaScreen BAZ2B-H3K14Ac peptide displacement; Potency, µM (doses to about 114 µM), for the others: at the highest dose activity change, negative = inhibition, hits mostly inhibitors; actives 4.4% (n = 360,000); AID 504333; note: % is set by controls: 0 for no effect and ±100 for the full control effect; nearly all actives have a fitted effect of over 60% in size
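BAZ2B (50 nM) with biotin-H3(5-23)K14Ac peptide (50 nM) in PBS pH 7.4, 0.01% Tween-20, preformed 30 min, then compound 30 min at room temperature; top concentration 110uM. AlphaScreen streptavidin donor/nickel chelate acceptor beads (10 ug/mL final), 20 min dark, signal read.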
L3MBTL1 block – blocks human L3MBTL1. actives 0.66% (n = 230,000). Q9Y468. AlphaScreen L3MBTL1–H3K9me1 peptide binding. AID 485360. Potency, µM (top dose mostly 57.1 µM), for inactives: at the highest dose activity, negative = inhibition, most hits filed as inhibitors; note: % is set by controls: 0 for no effect and ±100 for the full control effect; nearly all actives have a fitted effect of over 60% in size
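L3MBTL1 50 nM + b-AHA-H3(1-15)K9me1 75 nM, 30 min RT; compound added, 30 min RT; streptavidin donor/Ni-chelate acceptor beads 10 ug/mL each final, 30 min RT dark; AlphaScreen read.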
HP1b binding inh – inhibitors of HP1-beta chromodomain binding to methylated histone tails | Potency, µM (doses to about 114 µM), for inactives: top-dose activity change, negative = inhibition, hits mostly inhibitors | AlphaScreen HP1-beta / biotin-H3K9me3 peptide binding | actives 0.56% (n = 390,000) | P83916; note: nearly all actives have a fitted effect of over 70% in size
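Compound inhibition of the preformed complex between 50 nM HP1-beta and 50 nM biotinylated H3K9me3 peptide was read by AlphaScreen. Buffer was PBS pH 7.4 with 0.01% Tween-20. Incubations ran 30 min at room temperature, with 10 ug/mL donor/acceptor beads.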
An asterisk follows results filed as active; [ ] = dose if it differs, or a comment. Calls come from the whole dose curve; as a rule, active = well fitted curve in the direction sought with a large enough effect; inconclusive = small, poorly fitted or top-dose-only effect, or another doubt; inactive = no such curve, though single readings can be large; an effect the other way counts as inactive or inconclusive. Potency is the fitted concentration of half-maximal effect.

What do the screens show for `O=C(CNCC1CCCCC1)Nc1ccc(N2CCCCC2)cc1`?
G9a inh: 22.4µM*; BAZ2B block: 28.2µM*; L3MBTL1 block: inconclusive

What do the screens show for `Nc1ccccc1Sc1nc2ccccc2[nH]1`?
GLS inh: 5.5%; G9a inh: 7.08µM*; JMJD2A Tudor: 28.2µM*; BAZ2B block: 39.8µM*; L3MBTL1 block: inconclusive; HP1b binding inh: inconclusive

Results for CCCCCCCCNC(=S)NCCN1CCCCC1 ?
GLS inh: -5.5%; G9a inh: 44.7µM*; JMJD2A Tudor: 79.4µM*; BAZ2B block: inconclusive; L3MBTL1 block: -0.5%; HP1b binding inh: inconclusive

Results for O=C(NC(=S)Nc1ccc(N2CCOCC2)cc1)c1cncc(Br)c1 ?
GLS inh: 24.3%; G9a inh: inconclusive; JMJD2A Tudor: -29.1%; BAZ2B block: inconclusive; L3MBTL1 block: -8.9%; HP1b binding inh: inconclusive

How did CC(C)c1cccc(OCCN2CCCC2)c1 do in these assays?
GLS inh: 2.4%; G9a inh: 31.6µM*; JMJD2A Tudor: 35.5µM*; BAZ2B block: inconclusive; L3MBTL1 block: -1.3%; HP1b binding inh: inconclusive

Results for CCOC(=O)C(=NC1CCS(=O)(=O)C1)NNc1ccc(Br)cc1 (configuration not stated) ?
GLS inh: -2.4%; G9a inh: 10µM*; JMJD2A Tudor: inconclusive; BAZ2B block: inconclusive; L3MBTL1 block: -12.0%; HP1b binding inh: 13.6%

How did CNc1cc(C(F)(F)F)nc(-c2ccccn2)n1 do in these assays?
GLS inh: 1.5%; G9a inh: 12.5%[59 µM]; JMJD2A Tudor: inconclusive; BAZ2B block: -1.2%; L3MBTL1 block: -7.0%; HP1b binding inh: 31.5%

How did O=C(O)c1ccc(N/N=C/C2=C(N3CCOCC3)C(=C\c3ccccc3)/CC2)cc1 do in these assays?
GLS inh: -25.1%; JMJD2A Tudor: inconclusive; BAZ2B block: 50.1µM*; L3MBTL1 block: inconclusive; HP1b binding inh: inconclusive

Results for O=C(C1CCN(S(=O)(=O)c2cccc3nonc23)CC1)N1CCN(c2ccc(F)cc2)CC1 ?
GLS inh: 6.0%; G9a inh: -32.5%[59 µM]; JMJD2A Tudor: -28.0%; BAZ2B block: -13.3%; HP1b binding inh: -16.0%

Results for COc1cc(/C=N/N=C2\CC3CCC2(C)C3(C)C)ccc1O (configuration not stated) ?
GLS inh: 8.6%; G9a inh: -4.1%[59 µM]; JMJD2A Tudor: -19.9%; BAZ2B block: -30.1%; HP1b binding inh: -7.0%

Results for CCc1nnc(NC(=O)CSc2nc3[nH]c(=O)cc(O)c3s2)s1 ?
GLS inh: 13.6%; G9a inh: inconclusive; JMJD2A Tudor: inconclusive; BAZ2B block: -36.8%; L3MBTL1 block: -7.2%; HP1b binding inh: 4.0%

What do the screens show for `Cc1ccc(NC(=O)C(OC(=O)c2ccc(O)cc2)c2ccccc2)cc1Cl` (configuration not stated)?
GLS inh: -7.6%; G9a inh: 70.8µM*; JMJD2A Tudor: -12.4%; BAZ2B block: -7.9%; L3MBTL1 block: -3.2%; HP1b binding inh: 56.4%

What do the screens show for `COC(=O)C1CCN(c2c([N+](=O)[O-])cc(C(F)(F)F)cc2[N+](=O)[O-])CC1`?
GLS inh: 0.3%; G9a inh: inconclusive; JMJD2A Tudor: -20.5%[11.4 µM]; BAZ2B block: 35.5µM*; L3MBTL1 block: -22.9%; HP1b binding inh: inconclusive

How did CCc1ccc(NC(=O)C2CCCN(S(=O)(=O)c3cccc4nsnc34)C2)cc1 (configuration not stated) do in these assays?
GLS inh: -8.7%; G9a inh: 3.0%[59 µM]; JMJD2A Tudor: -7.7%; HP1b binding inh: 24.6%

What do the screens show for `O=C(CCN1C(=O)C2CC=C(Cl)CC2C1=O)N1CCCCC1` (configuration not stated)?
GLS inh: 1.7%; G9a inh: 11.2µM*; JMJD2A Tudor: inconclusive; BAZ2B block: -7.6%; L3MBTL1 block: -13.9%; HP1b binding inh: -1.3%

What do the screens show for `COc1ccc(/C=C(/C#N)c2nc(-c3ccc(-c4ccccc4)cc3)cs2)cc1`?
GLS inh: -6.4%; G9a inh: 5.9%[59 µM]; JMJD2A Tudor: -9.5%; BAZ2B block: 6.2%; HP1b binding inh: 36.6%

How did CCOc1ccc2nc(NC(=O)CN3CCN(C)CC3)sc2c1 do in these assays?
GLS inh: 12.0%; G9a inh: 35.5µM*; JMJD2A Tudor: -18.2%; BAZ2B block: inconclusive; L3MBTL1 block: -10.6%; HP1b binding inh: 7.2%

Results for Nc1cc2nc[nH]c2cc1N ?
GLS inh: -13.7%; G9a inh: 17.8µM*; JMJD2A Tudor: 50.1µM*; BAZ2B block: 28.2µM*; L3MBTL1 block: -12.7%; HP1b binding inh: 41.3%

Results for O=S1(=O)N=C(Nc2nncs2)c2ccccc21 ?
GLS inh: 0.6%; G9a inh: 2µM*; JMJD2A Tudor: inconclusive; BAZ2B block: 56.2µM*; HP1b binding inh: -16.8%

Results for CSc1ccc(CCNC(=O)Cn2ncn3c(cc4ccccc43)c2=O)cc1 ?
GLS inh: -4.8%; G9a inh: 1.1%[59 µM]; JMJD2A Tudor: -0.4%; BAZ2B block: -13.9%; HP1b binding inh: 48.0%

How did CC(=O)N1CCCc2cc(S(=O)(=O)Nc3ccc(C)c(C)c3)ccc21 do in these assays?
JMJD2A Tudor: -17.7%

How did CC(C)c1ccc(OC(=O)c2cccc(S(=O)(=O)N3CCN(C)CC3)c2)cc1 do in these assays?
GLS inh: 0.0%; G9a inh: 20µM*; JMJD2A Tudor: inconclusive; BAZ2B block: inconclusive; HP1b binding inh: -10.1%

Results for Cc1cc(C)cc(NC(=S)/C(=C(\[O-])c2ccc(Cl)s2)[n+]2cccc(C)c2)c1 ?
GLS inh: 2.9%; G9a inh: 44.7µM*; JMJD2A Tudor: 50.1µM*; BAZ2B block: 39.8µM*; L3MBTL1 block: inconclusive; HP1b binding inh: inconclusive

Results for COC(=O)[C@@]1(Cc2ccc(OC)cc2)[C@H]2c3cc(C(=O)N4CCCC4)n(CCSCCO)c3C[C@H]2CN1C(=O)c1ccccc1 ?
GLS inh: 2.0%; G9a inh: 35.5µM*; JMJD2A Tudor: -15.7%; BAZ2B block: inconclusive; L3MBTL1 block: -11.9%; HP1b binding inh: 30.6%

How did O=C1c2sc3nc4n(c(=O)c3c2CCC1Br)CCCCC4 (configuration not stated) do in these assays?
GLS inh: -3.2%; G9a inh: 4.1%[0.501 µM]; JMJD2A Tudor: 7.94µM*; BAZ2B block: 50.1µM*; L3MBTL1 block: -8.2%; HP1b binding inh: inconclusive

From PubChem
